# A number with no mark means an inactive call. Records with an inconclusive call do not appear. The source made the active and inactive calls. Unless noted, calls come from the whole dose curve; as a rule, active = well fitted inhibition curve with a large enough effect; inconclusive = small, poorly fitted or top-dose-only effect; inactive = flat fitted curve, though single readings scatter.
# Legend:
# [1] = Drug repurposing screens with cells derived from glioblastoma tumor samples (AID 1345199); conditions: GBM patient neurospheres viability, ATP luminescence, 48 h; note: nearly all actives have a fitted effect of over 40% in size; note: potency is the fitted concentration of half-maximal effect; for activity, negative = cell killing: % is set by controls: 0 for no effect and ±100 for the full control effect
# Outline: (§1)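 Primary testing used CD133+ neurospheres from four GBM patients, seven concentrations, 48 h exposure and ATP-based viability; confirmation added three slower-growing patient lines.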
# [2] = tested on: astro; assay: as above; conditions: viability, ATP luminescence, 48 h; series mostly up to 45.9 µM
# Outline: as §1
# [3] = biological target: Nuclear receptor subfamily 1 group I member 2 (Rattus norvegicus) (UniProt Q9R1A7); assay: qHTS assay for small molecule activators of the rat pregnane X receptor (rPXR) signaling pathway (AID 651751; call rule not given here; note: 0% is about no effect); conditions: rPXR reporter cells, luciferase (One-Glo), 24 h
# [4] = qHTS assay for small molecule activators of the human pregnane X receptor (PXR) signaling pathway (AID 720659; call rule not given here; note: 0% is about no effect); conditions: DPX-2 HepG2 CYP3A4-luciferase, 24 h; series mostly up to 92.3 µM
# [5] = at 45.9 µM (top of the series), tumour line B
# [6] = at 45.9 µM (top of the series), tumour line D
# [7] = at 46.1 µM (top of the series), tumour line C
# [8] = at 46 µM (top of the series), tumour line A
# Chain of Nuclear receptor subfamily 1 group I member 2 (Rattus norvegicus) (Q9R1A7 whole entry, looked up): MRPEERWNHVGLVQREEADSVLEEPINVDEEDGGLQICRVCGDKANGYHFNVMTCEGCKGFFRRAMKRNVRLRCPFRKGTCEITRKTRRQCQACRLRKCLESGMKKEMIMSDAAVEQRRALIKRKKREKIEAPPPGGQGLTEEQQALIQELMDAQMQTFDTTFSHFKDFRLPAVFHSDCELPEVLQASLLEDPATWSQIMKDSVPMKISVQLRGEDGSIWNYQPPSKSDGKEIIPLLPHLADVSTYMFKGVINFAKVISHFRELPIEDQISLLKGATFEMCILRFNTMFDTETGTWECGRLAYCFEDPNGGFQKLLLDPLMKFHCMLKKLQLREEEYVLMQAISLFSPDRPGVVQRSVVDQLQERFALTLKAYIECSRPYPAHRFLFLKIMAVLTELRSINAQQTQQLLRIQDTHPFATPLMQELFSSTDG
compound,measurement,setting,value
CCCCC/C=C\C/C=C\C/C=C\CCCCC(=O)O,"activity, negative = cell killing",[1]; [5],-11.2%
same,"activity, negative = cell killing",[1]; [6],2.8%
same,"activity, negative = cell killing",[1]; [7],1.83%
same,Potency,[2],inactive
CN(CCO)CC(O)Cn1cnc2c1c(=O)n(C)c(=O)n2C (stereo not given) (tested in a mixture with another compound),"activity, negative = cell killing",[1]; [5],-0.373%
same,"activity, negative = cell killing",[1]; [6],-10.7%
same,"activity, negative = cell killing",[1]; [8],-23.5%
same,"activity, negative = cell killing",[1]; [7],-30%
same,Potency,[2],inactive
same,max response,[3],-1.56%
same,outcome,[4],inactive
CC1CCC(NC(=O)N(CCCl)N=O)CC1 (stereo not given),"activity, negative = cell killing",[1]; [5],-5.97%
same,"activity, negative = cell killing",[1]; [6],0.785%
same,"activity, negative = cell killing",[1]; [7],-19.7%
same,Potency,[2],inactive
CO,"activity, negative = cell killing",[1]; [5],-8.56%
same,"activity, negative = cell killing",[1]; [6],-4.99%
same,"activity, negative = cell killing",[1]; [8],-10.2%
same,"activity, negative = cell killing",[1]; [7],-11.6%
same,Potency,[2],inactive
same,max response,[3],4.07%
same,outcome,[4],inactive
CNCC(=O)N[C@@H](CCCN=C(N)N)C(=O)N[C@H](C(=O)N[C@@H](Cc1ccc(O)cc1)C(=O)N[C@H](C(=O)N[C@@H](Cc1cnc[nH]1)C(=O)N1CCC[C@H]1C(=O)N[C@@H](C)C(=O)O)C(C)C)C(C)C,"activity, negative = cell killing",[1]; [5],-7.12%
same,"activity, negative = cell killing",[1]; [6],-7.19%
same,"activity, negative = cell killing",[1]; [7],-6.49%
same,Potency,[2],inactive
Cc1ccc(S(=O)(=O)NCl)cc1,"activity, negative = cell killing",[1]; [5],-6.22%
same,"activity, negative = cell killing",[1]; [6],7.3%
same,"activity, negative = cell killing",[1]; [8],-22.9%
same,"activity, negative = cell killing",[1]; [7],-11.3%
same,Potency,[2],inactive
same,max response,[3],-0.198%
same,outcome,[4],inactive
C=CC[N+]1([C@H]2C[C@H]3[C@@H]4CC[C@H]5C[C@H](O)[C@@H](N6CCOCC6)C[C@]5(C)[C@H]4CC[C@]3(C)[C@H]2OC(C)=O)CCCC1,"activity, negative = cell killing",[1]; [5],-3.03%
same,"activity, negative = cell killing",[1]; [6],-12.4%
same,"activity, negative = cell killing",[1]; [7],-21.7%
same,Potency,[2],inactive
Cc1ccc(S(=O)(=O)O)cc1C,"activity, negative = cell killing",[1]; [5],-6.15%
same,"activity, negative = cell killing",[1]; [6],0.633%
same,"activity, negative = cell killing",[1]; [8],-2.37%
same,"activity, negative = cell killing",[1]; [7],-2.17%
same,Potency,[2],inactive
same,max response,[3],0.795%
same,outcome,[4],inactive
CCC[C@@H]1C[C@@H](C(=O)N[C@@H]([C@H]2O[C@H](SC)[C@H](O)[C@@H](O)[C@H]2O)[C@H](C)Cl)N(C)C1,"activity, negative = cell killing",[1]; [5],1.77%
same,"activity, negative = cell killing",[1]; [6],-7.32%
same,"activity, negative = cell killing",[1]; [8],-25.1%
same,Potency,[2],inactive
O=P(O)(O)O,"activity, negative = cell killing",[1]; [5],9.14%
same,"activity, negative = cell killing",[1]; [6],-2.27%
same,"activity, negative = cell killing",[1]; [8],-6.51%
same,"activity, negative = cell killing",[1]; [7],0.794%
same,Potency,[2],inactive
same,max response,[3],-0.433%
same,outcome,[4],inactive
CC/C=C\C/C=C\C/C=C\CCCCCCCC(=O)O,"activity, negative = cell killing",[1]; [5],8.6%
same,"activity, negative = cell killing",[1]; [6],-7.43%
same,"activity, negative = cell killing",[1]; [8],-13.9%
same,"activity, negative = cell killing",[1]; [7],5.73%
same,Potency,[2],inactive
same,max response,[3],-2.75%
same,outcome,[4],inactive
O=c1[nH]c(=O)n([C@H]2C[C@H](O)[C@@H](CO)O2)cc1/C=C/Br,"activity, negative = cell killing",[1]; [5],-10.7%
same,"activity, negative = cell killing",[1]; [6],-3.23%
same,"activity, negative = cell killing",[1]; [7],-17.1%
same,Potency,[2],inactive
CC[C@H]1OC(=O)[C@H](C)[C@@H](O[C@H]2C[C@@](C)(OC)[C@@H](O)[C@H](C)O2)[C@H](C)[C@@H](O[C@@H]2O[C@H](C)C[C@H](N(C)C)[C@H]2O)[C@](C)(O)C[C@@H](C)CN(C)[C@H](C)[C@@H](O)[C@]1(C)O,"activity, negative = cell killing",[1]; [5],-13.7%
same,"activity, negative = cell killing",[1]; [6],-25.4%
same,"activity, negative = cell killing",[1]; [7],-5.95%
same,Potency,[1]; tumour line A,5.01 µM (active)
same,Potency,[2],inactive
same,max response,[3],-1.6%
same,outcome,[4],inactive
CCOC(C)OCC,"activity, negative = cell killing",[1]; [5],-4.71%
same,"activity, negative = cell killing",[1]; [6],-10.7%
same,"activity, negative = cell killing",[1]; [8],-12.1%
same,"activity, negative = cell killing",[1]; [7],-14.4%
same,Potency,[2],inactive
same,max response,[3],0.058%
same,outcome,[4],inactive
C=CC[N@@+]12CC[C@@]34c5ccccc5N5/C=C6/[C@H]7C[C@H]8[C@@]9(CC[N@@+]8(CC=C)C/C7=C/CO)c7ccccc7N(/C=C(/[C@@H](C[C@@H]31)/C(=C\CO)C2)[C@H]54)[C@@H]69,"activity, negative = cell killing","[1]; at 20 µM (top of the series), tumour line C",-3.52%
same,"activity, negative = cell killing","[1]; at 21.2 µM (top of the series), tumour line B",-8.94%
same,"activity, negative = cell killing","[1]; at 21.2 µM (top of the series), tumour line D",3.96%
O=[N+]([O-])O[C@@H]1CO[C@H]2[C@@H]1OC[C@@H]2O,"activity, negative = cell killing",[1]; [8],-36.5%
CC(C)(COP(=O)(O)OP(=O)(O)OC[C@H]1O[C@@H](n2cnc3c(N)ncnc32)[C@H](O)[C@@H]1OP(=O)(O)O)C(O)C(=O)NCCC(=O)NCCS (stereo not given in full),"activity, negative = cell killing",[1]; [8],-28.8%
S=C1SCN(Cc2ccccc2)CN1Cc1ccccc1,Potency,[1]; tumour line A,11.2 µM (active)
C=CCN1CCCC1CNC(=O)c1cc(S(N)(=O)=O)cc(OC)c1OC (stereo not given),Potency,[1]; tumour line A,35.5 µM (active)
CCOc1ccc(S(=O)(=O)O)c2cccnc12,"activity, negative = cell killing",[1]; [5],-12%
same,"activity, negative = cell killing",[1]; [6],-2.86%
same,"activity, negative = cell killing",[1]; [7],-26.7%
same,Potency,[2],inactive
C[C@@H]1C[C@H]2[C@@H]3C[C@H](F)C4=CC(=O)C=C[C@]4(C)[C@@]3(Cl)[C@@H](O)C[C@]2(C)[C@H]1C(=O)COC(=O)C(C)(C)C,"activity, negative = cell killing",[1]; [5],-18.4%
same,"activity, negative = cell killing",[1]; [6],-9.89%
same,"activity, negative = cell killing",[1]; [7],-26.7%
same,Potency,[2],inactive
